Reference: the supplement of paper PMC7695840
Structures can show the parent of a compound that is named as a salt.

Columns and labels:
[1] = test system: Staphylococcus aureus MW2 delta-mecA (mecA-); assay: normalized GFP fluorescence (growth of mecA- strain) (fraction of control range); higher = more growth of mecA- strain; details: compound concentration: 150 uM; cefoxitin: subinhibitory; fluorescent label: GFP
Procedure, shortened: (§1)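 Pre-induced S. aureus MW2 mecA+ (DsRed) and ΔmecA (GFP) cells were mixed 1:1 in LB with a daily-set subinhibitory cefoxitin dose. They were dispensed at 5 µL/well onto 150 μM compound (1.5% DMSO) in 1536-well plates, single replicate. Growth was 20 h at 37 °C, 90% humidity, unshaken, and DsRed (540/590) and GFP (485/520) were then read. Each channel was scaled per plate between the medians of the single-strain controls. Plates with high No Treatment ratios and rows with DsRed/GFP >10 were excluded.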

[2] = test system: Staphylococcus aureus MW2 (mecA+); assay: normalized DsRed fluorescence (growth of mecA+ strain) (fraction of control range); higher = more growth of mecA+ strain; details: compound concentration: 150 uM; cefoxitin: subinhibitory; fluorescent label: DsRed
Procedure, shortened: as §1

| Structure (SMILES) | normalized GFP fluorescence [1] | normalized DsRed fluorescence [2] |
| --- | --- | --- |
| CC[C@@H]1C(=O)OC[C@@H]1Cc1cncn1C | 0.483 | 0.892 |
| CC(C)NCC(O)COc1ccc(COCCOC(C)C)cc1 (stereo not drawn) | 0.499 | 0.658 |
| COc1ccccc1OCCNCC(O)COc1cccc2[nH]c3ccccc3c12 (stereo not drawn) | 0.0386 | 1.17 |
| Cc1cc(CC(=O)O)n(C)c1C(=O)c1ccc(Cl)cc1 | 0.288 | 0.63 |
| CCOc1ccccc1OC(c1ccccc1)C1CNCCO1 (stereo not drawn) [Reboxetine mesylate] | 0.435 | 0.581 |
| Nc1nc(F)nc2c1ncn2[C@@H]1O[C@H](COP(=O)(O)O)[C@@H](O)[C@@H]1O | 0.362 | 0.656 |
| CCC1NC(=O)c2cc(S(N)(=O)=O)c(Cl)cc2N1 (stereo not drawn) | 0.601 | 0.513 |
| NC(N)=Nc1nc(CSCC/C(N)=N/S(N)(=O)=O)cs1 | 0.53 | 0.755 |
| NC(=O)c1ncn([C@@H]2O[C@H](CO)[C@@H](O)[C@H]2O)c1N [AICAR (Acadesine)] | 0.547 | 0.71 |
| CC(C)(C(=O)O)c1ccc(C(O)CCCN2CCC(C(O)(c3ccccc3)c3ccccc3)CC2)cc1 (stereo not drawn) | 0.393 | 1.03 |
| COc1cc(/C=C/C(=O)N2CCN(CC(=O)N3CCCC3)CC2)cc(OC)c1OC [Cinepazide maleate] | 0.547 | 0.533 |
| CCCCCCCCCC(=O)N[C@@H](Cc1c[nH]c2ccccc12)C(=O)N[C@H](CC(N)=O)C(=O)N[C@@H](CC(=O)O)C(=O)N[C@@H]1C(=O)NCC(=O)N[C@@H](CCCN)C(=O)N[C@@H](CC(=O)O)C(=O)N[C@H](C)C(=O)N[C@@H](CC(=O)O)C(=O)NCC(=O)N[C@H](CO)C(=O)N[C@@H]([C@H](C)CC(=O)O)C(=O)N[C@@H](CC(=O)c2ccccc2N)C(=O)O[C@@H]1C [Daptomycin] | 0.013 | 0.064 |
| CCOC(=O)N1CCC(=C2c3ccc(Cl)cc3CCc3cccnc32)CC1 | -0.02 | 0.807 |
| C[N+](C)(C)C[C@H](O)CC(=O)[O-] [L-carnitine (Levocarnitine)] | 0.171 | 0.836 |
| C=C1/C(=C\C=C2/CCC[C@]3(C)[C@@H]([C@H](C)CCCC(C)(C)O)CC[C@@H]23)C[C@@H](O)C[C@@H]1O [Calcitriol (Rocaltrol)] | -0.00685 | 1 |
| C[n+]1ccccc1/C=N/O | 0.332 | 0.9 |
| CN(C)CCCN1c2ccccc2Sc2ccccc21 | -0.00898 | 1.06 |
| CCOC(=O)[N-]c1c[n+](N2CCOCC2)no1 | 0.369 | 0.863 |
| CC1=C(/C=C/C(C)=C/C=C/C(C)=C\C(=O)O)C(C)(C)CCC1 [Isotretinoin] | 0.0743 | 1.06 |
| CCN(CC)C(=O)c1ccc(O)c(OC)c1 | 0.00273 | 0.0959 |
| Cc1ncc(C[n+]2csc(CCO)c2C)c(N)n1 | 0.111 | 1.23 |
| CCC1(C)OC(=O)N(C)C1=O (stereo not drawn) | 0.387 | 0.876 |

| Structure (SMILES) | normalized GFP fluorescence [1] | normalized DsRed fluorescence [2] |
| --- | --- | --- |
| Cn1c(=O)c2c(ncn2CC2OCCO2)n(C)c1=O | 0.29 | 1.05 |
| CC(CCc1ccccc1)NCC(O)c1ccc(O)c(C(N)=O)c1 (stereo not drawn) | 0.745 | 0.7 |
| CNC[C@@H](O)c1ccc(O)c(O)c1 [L-Adrenaline (Epinephrine)] | 0.385 | 0.715 |
| CCCCNc1ccc(C(=O)OCCN(C)C)cc1 | 0.243 | 0.719 |
| CC(=O)N(CC(O)CN(C(C)=O)c1c(I)c(C(=O)NCC(O)CO)c(I)c(C(=O)NCC(O)CO)c1I)c1c(I)c(C(=O)NCC(O)CO)c(I)c(C(=O)NCC(O)CO)c1I (stereo not drawn) | 0.268 | 0.83 |
| CC(C)(C#N)c1cc(Cn2cncn2)cc(C(C)(C)C#N)c1 | 0.351 | 0.796 |
| CN1C2CCCC1CC(NC(=O)c1nn(C)c3ccccc13)C2 (stereo not drawn) | 0.718 | 0.441 |
| NNC(=O)c1ccncc1 | 0.19 | 1.03 |
| N[C@@H](Cc1cc(I)c(Oc2cc(I)c(O)c(I)c2)c(I)c1)C(=O)O | 0.297 | 0.575 |
| CN(C(=O)C(Cl)Cl)c1ccc(OC(=O)c2ccco2)cc1 | 0.156 | 0.938 |
| CC(C)[C@H](N)C(=O)OCCOCn1cnc2c(=O)nc(N)[nH]c21 [Valaciclovir HCl] | 0.302 | 0.782 |
| C#Cc1cccc(Nc2ncnc3cc4c(cc23)OCCOCCOCCO4)c1 [Icotinib] | 0.488 | 0.429 |
| CNC(=C[N+](=O)[O-])NCCSCc1ccc(CN(C)C)o1 | 0.32 | 0.742 |
| CN1CCN(CC/C=C2/c3ccccc3Sc3ccc(S(=O)(=O)N(C)C)cc32)CC1 | 0.0289 | 1.9 |
| Cn1c(=O)c2c(ncn2C)n(C)c1=O | 0.319 | 0.708 |
| S=P(N1CC1)(N1CC1)N1CC1 | 0.213 | 0.86 |
| CCCS(=O)(=O)Nc1ccc(F)c(C(=O)c2c[nH]c3ncc(-c4ccc(Cl)cc4)cc23)c1F [Vemurafenib (PLX4032)] | 0.416 | 0.489 |
| CC(C)Cc1ccc([C@H](C)C(=O)O)cc1 | 0.21 | 0.388 |
| OC[C@H]1O[C@@H](n2cnc3c2N=CNC[C@H]3O)C[C@@H]1O [Pentostatin] | 0.461 | 0.689 |
| CC1(C)O[C@@H]2[C@@H](CO[C@@]3(COS(N)(=O)=O)OC(C)(C)O[C@@H]23)O1 | 0.798 | 0.547 |
| Cc1cc(C#N)cc(C)c1Oc1nc(Nc2ccc(C#N)cc2)nc(N)c1Br [Etravirine (TMC125)] | 0.423 | 0.589 |
| CCC(=O)O[C@]1(C(=O)SCF)[C@H](C)C[C@H]2[C@@H]3C[C@H](F)C4=CC(=O)C=C[C@]4(C)[C@@]3(F)[C@@H](O)C[C@@]21C | 0.777 | 0.959 |
